Test [1] is described as follows: A CellTox Green Cytotoxicity Assay to monitor cytotoxicity in HepG2 cells - 16 hour (AID 1224876). Note: nearly all actives have a fitted effect of over 45% in size. Note: potency is the fitted concentration of half-maximal effect. An outline of the steps:
(§1)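 Measurements at 0, 8, 16, 24, 32 and 40 h of treatment captured CellTox Green fluorescence in HepG2 cells that had been co-plated with reagent and preincubated 5 h at 37 C/5% CO2.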

The nature of test [2]: qHTS RealTime-Glo MT Cell Viability Assay in HepG2 cells - 32 hour (AID 1224877). Note: nearly all actives have a fitted effect of over 55% in size. An outline of the steps: (§2)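 Tox21 10K library screened in qHTS format on HepG2 cells carrying RealTime-Glo reagents. Compounds were added after a 5 h preincubation, and the luminescent signal from continuous culture was measured repeatedly during 40 h treatment.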
Test [3] is described as follows: A CellTox Green Cytotoxicity Assay to monitor cytotoxicity in HepG2 cells - 24 hour (AID 1224878). Note: nearly all actives have a fitted effect of over 45% in size. Note: potency is the fitted concentration of half-maximal effect. In short, it runs like this:
as §1

Test [4] in a line: A CellTox Green Cytotoxicity Assay to monitor cytotoxicity in HepG2 cells - 40 hour (AID 1224879). Note: nearly all actives have a fitted effect of over 40% in size. Note: potency is the fitted concentration of half-maximal effect. In short, it runs like this: as §1
Test [5] in a line: qHTS RealTime-Glo MT Cell Viability Assay in HEK293 cells - 0 hour (AID 1224880). Note: top concentration of the series differs between compounds; nearly all actives have a fitted effect of over 45% in size. An outline of the steps:
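HEK293 + NanoLuc + prosubstrate, 600 cells/well; 5 h, 37 C/5% CO2; compound 23 nL in DMSO by pintool; 37 C; luminescence read at 0, 8, 16, 24, 32 and 40 h time points.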
For orientation: In qHTS, concentration-response curves come from the screen itself.

Test [6] in a line: A CellTox Green Cytotoxicity Assay to monitor cytotoxicity in HepG2 cells - 0 hour (AID 1224882). Note: nearly all actives have a fitted effect of over 35% in size. Note: potency is the fitted concentration of half-maximal effect. An outline of the steps: as §1
The nature of test [7]: A CellTox Green Cytotoxicity Assay to monitor cytotoxicity in HepG2 cells - 32 hour (AID 1224883). Note: nearly all actives have a fitted effect of over 50% in size. An outline of the steps:
as §1

The nature of test [8]: A CellTox Green Cytotoxicity Assay to monitor cytotoxicity in HEK293 cells - 32 hour (AID 1224881). Note: nearly all actives have a fitted effect of over 40% in size. Note: potency is the fitted concentration of half-maximal effect. In short, it runs like this: (§3)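 Tox21 screen in HEK293: membrane-impermeant cyanine dye fluoresces on binding dead-cell DNA; compound pinned 5 h post-seeding, plates held at 37 C, signal read repeatedly through 40 h.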
The nature of test [9]: A CellTox Green Cytotoxicity Assay to monitor cytotoxicity in HEK293 cells - 8 hour (AID 1224884). Note: nearly all actives have a fitted effect of over 35% in size. Note: potency is the fitted concentration of half-maximal effect. An outline of the steps:
as §3

A short description of test [10]: qHTS RealTime-Glo MT Cell Viability Assay in HepG2 cells - 16 hour (AID 1224885). Note: nearly all actives have a fitted effect of over 50% in size. In short, it runs like this: as §2

Molecules are shown by their SMILES. Records with an inconclusive call do not appear. Activity calls are given as the source filed them. Calls come from the whole dose curve; as a rule, active = well fitted curve in the direction sought with a large enough effect in the repeat runs; inconclusive = weak or mixed curves; inactive = no such curve, though single readings can be large; an effect the other way counts as inactive or inconclusive.

In the case of `CCC(O)C(C)(C)C` (configuration not stated), the Potency result in test [1], in [3], in test [4], in [6] and in test [7] was “inactive” throughout. The call in test [2] and in test [5] was inactive.

`CCC(C)N` (configuration not stated): the Potency entry in [1], in test [3], in test [4], in test [8], in [6] and in test [9] was “inactive” in each case. For the same compound, the compound was classed as inactive in test [2], in [5] and in [10].

Regarding `CC(C)(C)c1ccc(C=O)cc1`, the Potency entry in test [1], in test [3], in [4], in test [6] and in test [7] was “inactive” each time. Besides, the outcome in [2], in test [5] and in test [10] was inactive.

Regarding `O=C(Oc1ccccc1C(=O)O)c1ccccc1O`, the Potency entry in test [1], in [3], in test [4], in test [8], in [6] and in [9] was “inactive” in each case. For the same compound, the result in [2], in test [5] and in test [10] was inactive.

Take `COc1cc2c3cc1Oc1cc(ccc1O)C[C@@H]1c4c(cc(OC)c(O)c4Oc4ccc(cc4)C[C@@H]3N(C)CC2)CC[N+]1(C)C`: the Potency result in test [1], in test [3], in [4], in test [8], in test [6] and in test [7] was “inactive” throughout. The Potency result in [9] is “inactive”. Moreover, the result in test [2] and in test [10] was inactive.

In the case of `CC(C)(c1ccc(Oc2ccc3c(c2)C(=O)OC3=O)cc1)c1ccc(Oc2ccc3c(c2)C(=O)OC3=O)cc1`, the Potency entry in test [1], in test [3], in test [4], in test [8], in [6] and in test [7] was “inactive” each time. The call in [2], in test [5] and in test [10] was inactive.

Take `CC(=O)N1CCN(c2ccc(O)cc2)CC1`: the Potency result in test [1], in [3], in [4], in test [8], in test [6] and in test [7] was “inactive” throughout. Besides, the Potency entry in test [9] is “inactive”. For the same compound, the compound was called inactive in test [2] and in test [10].

In the case of `CCN(Cc1cccc(S(=O)(=O)O)c1)c1ccccc1`, the Potency entry in [1], in test [3], in test [4], in test [8], in test [6] and in [9] was “inactive” throughout. Further, the result in [2], in test [5] and in test [10] was inactive.

For `Cc1ccccc1OCC1CO1` (configuration not stated), the Potency result in test [1], in [3], in test [4], in test [8], in test [6] and in test [9] was “inactive” throughout. In addition, the call in test [2], in test [5] and in test [10] was inactive.

In the case of `CC(C)SCc1ccco1`, the Potency entry in [1], in [3], in [4], in test [8], in test [6] and in test [9] was “inactive” each time. In addition, the outcome in test [2] and in test [5] was inactive.

Turning to `CCc1nccnc1C`, the Potency result in test [1], in test [3], in test [4], in [8], in [6] and in [9] was “inactive” each time. Moreover, the compound was called inactive in [2], in test [5] and in [10].

Regarding `O=C(/C=C/c1ccccc1)NCCO`, the Potency is 9.52 µM (active) in [1]; 6.74 µM (active) in [3]; 6.01 µM (active) in [4]; 6.74 µM (active) in [8]; 6.01 µM (active) in [6]; 9.52 µM (active) in [9]. The compound was classed as inactive in test [2], in test [5] and in test [10].

Turning to `Cc1nc2ccccc2c(=O)o1`, the Potency entry in [1], in [3], in [4] and in test [6] was “inactive” in each case. Further, the outcome in [2], in test [5] and in [10] was inactive.

As to `Cc1ccccc1N1CCN(CCc2nnc3n2CCCC3)CC1`, the Potency result in [1], in [3], in test [4], in [8], in test [6] and in test [9] was “inactive” in each case. The outcome in test [2], in test [5] and in test [10] was inactive.

As for `C=CCOc1c(Br)cc(C(C)(C)c2cc(Br)c(OCC=C)c(Br)c2)cc1Br`, the Potency entry in test [1], in [3], in test [4], in test [8], in test [6] and in test [9] was “inactive” each time. Further, the call in test [2], in test [5] and in test [10] was inactive.

Take `CC(=O)OCCCc1ccccc1`: the Potency entry in [1], in test [3], in test [4], in [8], in [6] and in test [7] was “inactive” throughout. Also, the Potency result in [9] was “inactive”. Also, the call in [2] and in [10] was inactive.

Turning to `CC(C)(CO)[C@@H](O)C(=O)NCCCO`, the Potency result in [1], in test [3], in test [4], in [8], in [6] and in [9] was “inactive” throughout. For the same compound, the call in [2], in test [5] and in [10] was inactive.

With `CC(=O)OCC(=O)[C@@]1(O)[C@H](OC(C)=O)C[C@H]2[C@@H]3CCC4=CC(=O)C=C[C@]4(C)[C@@]3(F)[C@@H](O)C[C@@]21C`, the Potency result in test [1], in test [3], in test [8], in test [6], in test [7] and in test [9] was “inactive” in each case. Moreover, the result in test [2], in test [5] and in [10] was inactive.

For `NS(=O)(=O)c1ccccc1OC(F)(F)F`, the Potency result in test [1], in test [3], in test [4], in test [8], in test [6] and in [7] was “inactive” throughout. Further, the compound was called inactive in test [2] and in test [10].

As for `CCCOC(=O)CCCCC(=O)OCCC`, the Potency entry in [1], in test [3], in test [4], in [8], in test [6] and in test [7] was “inactive” each time. In addition, the result in [2] and in test [10] was inactive.

With `COC(OC)C(C)c1ccccc1` (configuration not stated), the Potency result in test [1], in [3], in test [4], in test [8], in test [6] and in test [7] was “inactive” throughout. In [9], the Potency result is “inactive”. In addition, the compound was classed as inactive in test [2] and in [10].

As for `COc1ccc(/C=N/NC(=O)c2ccncc2)cc1OC`, the Potency result in test [1], in test [3], in test [4], in test [8], in test [6] and in test [7] was “inactive” each time. Also, the compound was classed as inactive in test [2] and in test [10].

Regarding `C1CCN2C[C@@H]3C[C@@H](CN4CCCC[C@@H]34)[C@H]2C1`, the Potency entry in [1], in test [3], in [4], in [8], in test [6] and in [7] was “inactive” in each case. In [9], the Potency result was “inactive”. Also, the compound was called inactive in [2] and in test [10].

For the compound `C[Si]1(C)N[Si](C)(C)N[Si](C)(C)N1`, the Potency result in test [1], in [3], in [8], in [6], in test [7] and in [9] was “inactive” throughout. In addition, the compound was called inactive in [2], in [5] and in test [10].

Source of the values: PubChem BioAssay (Tox21).
